Rango dissoc inh – inhibitors of RanGTP-induced Rango-importin beta complex dissociation; O95149+P62826; Biochemical FRET Rango-importin beta, RanGTP-induced dissociation; Potency, µM (series often up to 46.1 µM); actives 0.071% (n = 340,000); calls by dose curve; further: nearly all actives have a fitted effect of over 45% in size
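Compounds preincubate 5 min with complex of recombinant Rango and importin beta in PBS with 1 mM DTT. Ran (0.6 uM) loaded with 2 mM GTP plus 0.2 uM RCC1 starts dissociation; FRET is recorded 45 min later.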
Tb PFK inh – blocks T. brucei phosphofructokinase. Potency, µM (highest dose often 57.5 µM), usual class: inhibitors. actives 0.17% (n = 330,000). T. brucei PFK, ADP-Glo luminescence; further: nearly all actives have a fitted effect of over 60% in size
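In TEA buffer at pH 8.0 with 5 mM MgCl2, enzyme (1.25 nM) converted F6P (0.5 mM) and ATP (0.1 mM) for 45 min at room temperature. ADP product was read by luciferase luminescence.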
ELG1 DNA repair – inhibitors of ELG1-dependent DNA repair in HEK293T cells. HEK293T ELG1-luciferase reporter, luminescence, 16 h; DNA damage induced by 5-fluorouridine. Potency, µM (titrated, usually from 46.1 µM), actives largely listed as inhibitors. actives 2.3% (n = 330,000); further: nearly all actives have a fitted effect of over 55% in size
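Reporter activity after DNA damage by 5-fluorouridine is monitored. Compound-treated cells incubate 16 hr at 37 °C, then ONE-Glo is added for 30 min before luminescence reading.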
PKM2 activator – increases activity of human pyruvate kinase M2 | actives 0.34% (n = 260,000) | purified PKM2, Kinase-Glo ATP luminescence, activation; response scale: 0% is enzyme alone, no compound | AID 1631 | Potency, µM (titrated, usually from 57.5 µM), hits mostly activators; further: nearly all actives have a fitted effect of over 55% in size
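hPK-M2, >95% pure; 0.1 mM ADP / 0.5 mM PEP final; imidazole pH7.2 buffer w/ 7 mM MgCl2, 50 mM KCl; 1 h RT; Kinase-Glo lum. Intermediate enzyme activity for dual inhibitor/activator qHTS.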
Rango-impB inh – inhibitors of Rango-importin beta complex formation; Q14974; Rango CFP/YFP FRET sensor + importin beta, 45 min; Potency, µM (doses to about 92.2 µM); actives 0.031% (n = 340,000); calls by dose curve; further: nearly all actives have a fitted effect of over 15% in size
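Inhibition scored from the CFP 486 nm/YFP 530 nm FRET ratio 45 min after adding 0.125 microM importin beta to 50 nM Rango biosensor preincubated 5 min with compound (room temperature, PBS with DTT, Tween-20, BSA). No-importin wells as positive control.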
Tb PGK inh – inhibitors of T. brucei phosphoglycerate kinase | P07378 | PGK/GAPDH coupled, Kinase-Glo luminescence, 60 min | Potency, µM (titrated, usually from 57.5 µM), hits mostly inhibitors | actives 0.043% (n = 380,000) | AID 602233; further: nearly all actives have a fitted effect of over 60% in size
Target sequence (P07378 whole entry, looked up): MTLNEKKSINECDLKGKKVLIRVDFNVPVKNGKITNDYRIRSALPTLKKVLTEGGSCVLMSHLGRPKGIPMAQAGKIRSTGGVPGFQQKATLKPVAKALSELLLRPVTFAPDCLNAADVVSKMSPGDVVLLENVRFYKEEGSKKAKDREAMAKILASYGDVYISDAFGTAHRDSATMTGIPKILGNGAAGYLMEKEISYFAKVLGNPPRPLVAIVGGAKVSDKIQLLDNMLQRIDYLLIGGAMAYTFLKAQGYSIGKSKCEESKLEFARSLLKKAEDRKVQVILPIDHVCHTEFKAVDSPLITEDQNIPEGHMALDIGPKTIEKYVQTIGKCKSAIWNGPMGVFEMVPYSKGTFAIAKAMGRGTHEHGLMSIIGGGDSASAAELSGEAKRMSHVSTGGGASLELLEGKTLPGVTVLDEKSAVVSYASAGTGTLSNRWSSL
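Recombinant glycosomal PGK reaction used 1,3-bisphosphoglycerate generated in-well by GAPDH (100nM final) in 100mM TEA pH 7.6, 5mM MgCl2, 0.01% Tween-20. After 60 minutes at room temperature, ATP was read by Kinase-Glo Plus luminescence end-point.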
A number is an active result; [ ] = remark or other dose. A selection: hits, their analogues and other compounds. The true share with any hit is near 2.4%. Unless noted, the call rests on the fitted dose curve; in most records, active means well fitted curve in the direction sought with a large enough effect; inconclusive means small, poorly fitted or top-dose-only effect, or another doubt; inactive means no such curve, though single readings can be large; an effect the other way counts as inactive or inconclusive.

For CCN(C[C@H]1N[C@@](CC)(C(=O)OC)[C@H]2C(=O)N(Cc3ccccc3)C(=O)[C@@H]12)C(=O)C1CCCCC1 the results were Rango dissoc inh inactive, Tb PFK inh inactive, ELG1 DNA repair inconclusive, Rango-impB inh inactive and Tb PGK inh inactive.
`O=S1(=O)c2ccccc2N=NN1Cc1ccc(Cl)c(Cl)c1` gave PKM2 activator inactive.
`C=CCn1c(SC(C)C(=O)NCc2ccc3c(c2)OCO3)nc2scc(-c3ccccc3)c2c1=O` (stereo not drawn) gave Rango dissoc inh inactive, Tb PFK inh inactive, ELG1 DNA repair inconclusive, PKM2 activator inactive, Rango-impB inh inactive and Tb PGK inh inactive.
`CCN(CCNC(=O)C1CCCN(Cc2nc(-c3ccc(OC)cc3)oc2C)C1)c1ccccc1` (stereo not drawn) gave Rango dissoc inh inactive, Tb PFK inh inactive, ELG1 DNA repair inconclusive, PKM2 activator inactive, Rango-impB inh inactive and Tb PGK inh inactive.
CC(C)Oc1ccc(CCC(=O)N/N=C/c2ccc3c(c2)OCO3)cc1 was read as Rango dissoc inh inactive, Tb PFK inh inactive, ELG1 DNA repair inactive, Rango-impB inh inactive and Tb PGK inh inactive.
`CC(C)CC(COCc1ccc(Cl)cc1)N1CCN(C(=O)c2ccc(Cl)cc2Cl)CCC1=O` (stereo not drawn) gave Rango dissoc inh inactive, Tb PFK inh inactive, ELG1 DNA repair 23µM, PKM2 activator inactive, Rango-impB inh inactive and Tb PGK inh inactive.
Screening CC/C=C/C(=O)N1CC2(CC(c3cccc(NC(=O)COc4ccc(Cl)cc4)c3)=NO2)C[C@H]1C(N)=O (stereo partly drawn) returned Rango dissoc inh inconclusive, Tb PFK inh inactive, ELG1 DNA repair 16µM, PKM2 activator inactive, Rango-impB inh inactive and Tb PGK inh inactive.
N#Cc1ccc(-c2ccccc2)nc1SCC(=O)c1cc2ccccc2oc1=O was read as Rango dissoc inh 16µM, Tb PFK inh inactive, ELG1 DNA repair inactive, PKM2 activator inactive, Rango-impB inh inconclusive and Tb PGK inh inactive.
CC(C)Cn1nc(C(=O)Nc2cccc(C(=O)NC3CC3)c2)c2ccccc2c1=O was read as Rango dissoc inh inactive, Tb PFK inh inactive, ELG1 DNA repair 16µM, Rango-impB inh inactive and Tb PGK inh inactive.
COc1ccc(CNC(=O)CN2CCN(S(=O)(=O)c3cc(Br)ccc3Br)CC2)cc1OC was read as Rango dissoc inh inactive, Tb PFK inh inactive, ELG1 DNA repair inactive, Rango-impB inh inactive and Tb PGK inh inactive.
COc1ccc2cc3cc(C(=O)Nc4cc(OC)c(OC)c(OC)c4)oc3nc2c1 was read as Rango dissoc inh inactive, Tb PFK inh inactive, ELG1 DNA repair 16µM, PKM2 activator inactive, Rango-impB inh inconclusive and Tb PGK inh inactive.
`Cc1ccc(NC(=O)CSc2nnc(Cc3csc(C)n3)o2)cc1` gave Rango dissoc inh inactive, Tb PFK inh inactive, ELG1 DNA repair inconclusive, Rango-impB inh inactive and Tb PGK inh inactive.
COc1ccc2c(C)nc(Nc3nc(-c4ccccc4)cc(=O)[nH]3)nc2c1 was read as Rango dissoc inh inactive, Tb PFK inh inactive, ELG1 DNA repair 4.11µM, PKM2 activator inactive, Rango-impB inh inactive and Tb PGK inh inactive.
For COc1cccc(NC(=O)CSc2ccc(-c3sc(C)nc3C)nn2)c1 the results were Rango dissoc inh inactive, Tb PFK inh inactive, ELG1 DNA repair 21µM, PKM2 activator inconclusive, Rango-impB inh inactive and Tb PGK inh inactive.
Screening CCOC(=O)N1CCN(S(=O)(=O)c2cc(OCC(=O)NC3CCCCC3)c(C)cc2Cl)CC1 returned Rango dissoc inh inactive, Tb PFK inh inactive, ELG1 DNA repair 18µM, PKM2 activator inactive, Rango-impB inh inactive and Tb PGK inh inactive.
`O=C(Nc1ccc2c(c1)CCC2)C1CCN(c2c3c(nc4ncnn24)CCC3)CC1` gave Rango dissoc inh inactive, Tb PFK inh inactive, ELG1 DNA repair inconclusive, PKM2 activator inactive, Rango-impB inh inactive and Tb PGK inh inactive.
Screening O=C(Nc1cccc(Cl)c1)C1C2CCC3C(CCC21)C3(Cl)Cl (stereo not drawn) returned Rango dissoc inh inactive, Tb PFK inh inactive, ELG1 DNA repair 25.9µM, PKM2 activator inactive, Rango-impB inh inactive and Tb PGK inh inactive.
Screening CCOc1ccc(NC(=O)CN2CCCC2c2cccs2)cc1S(=O)(=O)N1CCCCC1 (stereo not drawn) returned Rango dissoc inh inactive, Tb PFK inh inactive, ELG1 DNA repair 15µM, Rango-impB inh inactive and Tb PGK inh inactive.
CSCC[C@H](NC(=O)c1cccc(S(=O)(=O)N2CCCCCC2)c1)c1nc2ccccc2[nH]1 was read as Rango dissoc inh inactive, Tb PFK inh inactive, ELG1 DNA repair 23.1µM, Rango-impB inh inactive and Tb PGK inh inactive.
For Cc1ccccc1N1CCN(Cc2cccc(C(=O)O)c2)CC1 the results were Rango dissoc inh inactive, Tb PFK inh inactive, ELG1 DNA repair inactive, PKM2 activator inactive, Rango-impB inh inactive and Tb PGK inh inactive.
`O=C(N/C(=C\c1cccc(Br)c1)C(=O)N1CCOCC1)c1ccco1` gave Rango dissoc inh inactive, Tb PFK inh inactive, ELG1 DNA repair inactive, Rango-impB inh inactive and Tb PGK inh inactive.
`C=C(C(=O)c1ccccc1)C(c1ccccc1)C(C)C(=O)c1ccccc1` (stereo not drawn) gave Rango dissoc inh inactive, Tb PFK inh inactive, ELG1 DNA repair inconclusive, PKM2 activator inactive, Rango-impB inh inactive and Tb PGK inh inactive.
Screening CCc1ccc(-c2nc(CS(=O)CC(=O)NCc3ccc4c(c3)OCO4)c(C)o2)cc1 (stereo not drawn) returned Rango dissoc inh inactive, Tb PFK inh inactive, ELG1 DNA repair inactive, Rango-impB inh inactive and Tb PGK inh inactive.
CCOC(=O)Nc1oc2ccccc2c(=O)c1CN1CCOCC1 was read as Rango dissoc inh inconclusive, Tb PFK inh inactive, ELG1 DNA repair 10µM, PKM2 activator inactive, Rango-impB inh inconclusive and Tb PGK inh inactive.
For CCCCCn1c(CN2CCN(Cc3ccccc3)CC2)nc2c1c(=O)n(C)c(=O)n2C the results were Rango dissoc inh inactive, Tb PFK inh inactive, ELG1 DNA repair 20.6µM, PKM2 activator inactive, Rango-impB inh inactive and Tb PGK inh inactive.
For COc1ccc(CCn2c(C(C)C)nc3c(c(=O)c4ccccc4n3C)c2=O)cc1 the results were Rango dissoc inh inactive, Tb PFK inh inactive, ELG1 DNA repair 16µM, PKM2 activator inactive, Rango-impB inh inactive and Tb PGK inh inactive.
`CCc1ccc(-n2nc(C)c3c(C)cc(=O)n(CC(=O)Nc4ccc(OC)c(OC)c4)c32)cc1` gave Tb PGK inh inactive.
Screening Cc1cccc(N(C(=O)CNC(=O)c2ccco2)C(C(=O)NC2CCCCC2)c2cccnc2)c1 (stereo not drawn) returned Rango dissoc inh inactive, Tb PFK inh inactive, ELG1 DNA repair inactive, PKM2 activator inactive, Rango-impB inh inactive and Tb PGK inh inactive.
Screening O=C(OCc1ccc2c(c1)OCO2)c1cccc(S(=O)(=O)N2CCCCC2)c1 returned Rango dissoc inh inactive, Tb PFK inh inactive, ELG1 DNA repair inactive, PKM2 activator inactive, Rango-impB inh inactive and Tb PGK inh inactive.

Screens from PubChem.
